The source of these data is ChEMBL document CHEMBL2218924, “A broad activity screen in support of a chemogenomic map for kinase signalling research and drug discovery” (Biochem J, 2013).

The target of assay [1] is Serine/threonine-protein kinase 33 (Homo sapiens) (UniProt Q9BYT3). As to conditions: at 10 µM.
Assay [2] addresses T1, Mitogen-activated protein kinase kinase kinase 7 (Homo sapiens) (UniProt O43318).
T1 sequence (whole entry): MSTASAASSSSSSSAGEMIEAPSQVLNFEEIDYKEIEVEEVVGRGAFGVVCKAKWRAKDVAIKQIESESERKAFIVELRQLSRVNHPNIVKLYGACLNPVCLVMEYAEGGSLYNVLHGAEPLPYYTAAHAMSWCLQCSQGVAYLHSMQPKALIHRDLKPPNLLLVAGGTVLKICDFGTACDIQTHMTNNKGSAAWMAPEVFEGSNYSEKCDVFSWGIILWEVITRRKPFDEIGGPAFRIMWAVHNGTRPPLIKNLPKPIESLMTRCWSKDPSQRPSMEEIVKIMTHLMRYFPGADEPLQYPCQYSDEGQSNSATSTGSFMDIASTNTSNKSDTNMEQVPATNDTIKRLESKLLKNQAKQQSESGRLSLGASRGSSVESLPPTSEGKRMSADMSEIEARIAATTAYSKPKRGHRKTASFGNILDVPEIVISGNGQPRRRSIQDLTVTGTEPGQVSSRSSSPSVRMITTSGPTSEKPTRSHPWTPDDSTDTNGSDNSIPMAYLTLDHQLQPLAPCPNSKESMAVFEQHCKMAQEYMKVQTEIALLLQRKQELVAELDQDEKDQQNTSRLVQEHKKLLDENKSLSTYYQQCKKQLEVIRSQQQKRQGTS
As to conditions: at 1 µM.

Assay [3] deals with T1, Mitogen-activated protein kinase kinase kinase 7 (Homo sapiens). Particulars: at 10 µM.
Assay [4] addresses T2, Serine/threonine-protein kinase TAO1 (Homo sapiens) (UniProt Q7L7X3).
T2 sequence (whole entry): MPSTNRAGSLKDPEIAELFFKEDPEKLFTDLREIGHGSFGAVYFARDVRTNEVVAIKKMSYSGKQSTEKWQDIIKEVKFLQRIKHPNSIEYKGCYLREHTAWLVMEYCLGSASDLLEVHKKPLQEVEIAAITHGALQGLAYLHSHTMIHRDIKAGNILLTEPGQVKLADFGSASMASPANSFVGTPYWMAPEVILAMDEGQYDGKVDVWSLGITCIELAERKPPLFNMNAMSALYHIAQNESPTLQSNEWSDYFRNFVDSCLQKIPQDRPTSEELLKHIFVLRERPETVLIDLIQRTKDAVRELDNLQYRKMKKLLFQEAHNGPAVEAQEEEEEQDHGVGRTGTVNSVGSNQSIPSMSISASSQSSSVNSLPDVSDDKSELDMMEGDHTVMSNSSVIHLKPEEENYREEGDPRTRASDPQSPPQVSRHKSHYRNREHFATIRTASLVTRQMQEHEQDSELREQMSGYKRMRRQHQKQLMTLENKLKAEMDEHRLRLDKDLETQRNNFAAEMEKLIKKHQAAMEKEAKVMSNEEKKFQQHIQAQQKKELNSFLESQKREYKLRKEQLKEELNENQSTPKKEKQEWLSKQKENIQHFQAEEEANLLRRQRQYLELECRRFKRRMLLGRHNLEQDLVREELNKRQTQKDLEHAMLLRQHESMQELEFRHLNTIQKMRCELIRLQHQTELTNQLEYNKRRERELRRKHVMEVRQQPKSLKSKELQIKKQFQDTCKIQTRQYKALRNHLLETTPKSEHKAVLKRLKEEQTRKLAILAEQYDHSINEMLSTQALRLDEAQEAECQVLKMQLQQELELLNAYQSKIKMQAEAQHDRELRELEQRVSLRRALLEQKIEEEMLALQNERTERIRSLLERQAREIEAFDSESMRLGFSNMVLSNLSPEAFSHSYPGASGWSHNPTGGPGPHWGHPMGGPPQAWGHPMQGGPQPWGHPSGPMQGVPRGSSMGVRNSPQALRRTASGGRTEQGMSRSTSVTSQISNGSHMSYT
Particulars: at 1 µM.

Assay [5] has as its target T2, Serine/threonine-protein kinase TAO1 (Homo sapiens). Particulars: at 10 µM.
The target in assay [6] is T3, Serine/threonine-protein kinase TAO2 (Homo sapiens) (UniProt Q9UL54).
T3 sequence (whole entry): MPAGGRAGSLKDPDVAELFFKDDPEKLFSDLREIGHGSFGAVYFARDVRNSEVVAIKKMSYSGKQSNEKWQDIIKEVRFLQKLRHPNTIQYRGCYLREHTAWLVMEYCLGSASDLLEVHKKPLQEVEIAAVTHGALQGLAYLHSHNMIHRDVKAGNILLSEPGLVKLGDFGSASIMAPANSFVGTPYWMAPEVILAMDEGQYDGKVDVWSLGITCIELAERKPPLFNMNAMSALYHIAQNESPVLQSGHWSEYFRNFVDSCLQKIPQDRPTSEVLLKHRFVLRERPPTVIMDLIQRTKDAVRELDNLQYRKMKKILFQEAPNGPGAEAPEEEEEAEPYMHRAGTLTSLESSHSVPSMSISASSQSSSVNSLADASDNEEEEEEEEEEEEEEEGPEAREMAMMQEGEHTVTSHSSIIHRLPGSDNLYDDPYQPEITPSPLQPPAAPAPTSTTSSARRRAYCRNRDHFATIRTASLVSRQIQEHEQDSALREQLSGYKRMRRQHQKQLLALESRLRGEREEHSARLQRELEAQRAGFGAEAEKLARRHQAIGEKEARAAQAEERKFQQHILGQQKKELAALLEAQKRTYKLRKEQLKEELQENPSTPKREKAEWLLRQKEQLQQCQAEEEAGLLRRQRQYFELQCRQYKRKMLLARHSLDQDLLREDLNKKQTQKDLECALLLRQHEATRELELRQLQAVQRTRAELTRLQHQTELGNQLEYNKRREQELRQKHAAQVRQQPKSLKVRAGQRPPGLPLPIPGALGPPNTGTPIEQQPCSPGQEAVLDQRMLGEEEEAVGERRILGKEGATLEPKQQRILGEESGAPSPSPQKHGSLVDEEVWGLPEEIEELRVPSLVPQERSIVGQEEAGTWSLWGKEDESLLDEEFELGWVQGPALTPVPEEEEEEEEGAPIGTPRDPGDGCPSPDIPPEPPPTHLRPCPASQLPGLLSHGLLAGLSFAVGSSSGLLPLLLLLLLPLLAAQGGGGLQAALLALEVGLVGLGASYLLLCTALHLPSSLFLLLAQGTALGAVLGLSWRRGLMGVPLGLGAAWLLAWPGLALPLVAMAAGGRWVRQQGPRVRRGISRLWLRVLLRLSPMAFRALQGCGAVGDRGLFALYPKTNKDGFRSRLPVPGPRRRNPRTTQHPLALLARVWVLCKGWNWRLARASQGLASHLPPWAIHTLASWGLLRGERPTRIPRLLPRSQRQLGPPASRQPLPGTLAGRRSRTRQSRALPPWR
As to conditions: at 1 µM.

The target of assay [7] is T3, Serine/threonine-protein kinase TAO2 (Homo sapiens). Particulars: at 10 µM.
Assay [8] addresses T4, Serine/threonine-protein kinase TAO3 (Homo sapiens) (UniProt Q9H2K8).
T4 sequence (whole entry): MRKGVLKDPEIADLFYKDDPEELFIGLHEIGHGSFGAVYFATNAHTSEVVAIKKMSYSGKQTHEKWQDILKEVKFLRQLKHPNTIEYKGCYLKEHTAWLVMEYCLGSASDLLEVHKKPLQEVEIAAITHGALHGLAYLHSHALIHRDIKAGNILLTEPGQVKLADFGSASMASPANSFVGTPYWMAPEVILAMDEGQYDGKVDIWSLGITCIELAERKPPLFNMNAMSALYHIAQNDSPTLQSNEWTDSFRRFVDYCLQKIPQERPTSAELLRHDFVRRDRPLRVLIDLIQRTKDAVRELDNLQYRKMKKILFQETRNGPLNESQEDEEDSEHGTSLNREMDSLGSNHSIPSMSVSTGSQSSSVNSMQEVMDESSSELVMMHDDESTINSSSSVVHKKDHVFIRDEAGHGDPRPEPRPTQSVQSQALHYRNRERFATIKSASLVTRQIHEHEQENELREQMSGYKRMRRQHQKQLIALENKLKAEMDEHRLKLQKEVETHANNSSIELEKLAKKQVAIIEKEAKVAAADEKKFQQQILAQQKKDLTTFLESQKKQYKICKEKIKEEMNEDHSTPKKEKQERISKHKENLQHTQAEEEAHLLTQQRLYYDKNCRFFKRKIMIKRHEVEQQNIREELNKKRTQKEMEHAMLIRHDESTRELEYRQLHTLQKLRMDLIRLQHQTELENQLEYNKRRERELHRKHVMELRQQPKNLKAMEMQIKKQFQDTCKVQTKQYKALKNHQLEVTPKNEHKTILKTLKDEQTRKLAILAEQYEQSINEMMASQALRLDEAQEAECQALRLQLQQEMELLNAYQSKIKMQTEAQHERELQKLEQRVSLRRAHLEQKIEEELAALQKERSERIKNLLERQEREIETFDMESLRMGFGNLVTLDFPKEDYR
As to conditions: at 1 µM.

For assay [9], the target named is T4, Serine/threonine-protein kinase TAO3 (Homo sapiens). Particulars: at 10 µM.
Assay [10] concerns the target Serine/threonine-protein kinase 33 (Homo sapiens) (UniProt Q9BYT3). As to conditions: at 1 µM.
Assay [11] has as its target Serine/threonine-protein kinase PLK2 (Homo sapiens) (UniProt Q9NYY3). Particulars: at 1 µM.
The target is the same in assay [12]. Particulars: at 10 µM.
For assay [13], the target named is Tyrosine-protein kinase SYK (Homo sapiens) (UniProt P43405). As to conditions: at 1 µM.
Assay [14] shares this target. Particulars: at 10 µM.
Assay [15] deals with T5, Serine/threonine-protein kinase TBK1 (Homo sapiens) (UniProt Q9UHD2).
T5 sequence (whole entry): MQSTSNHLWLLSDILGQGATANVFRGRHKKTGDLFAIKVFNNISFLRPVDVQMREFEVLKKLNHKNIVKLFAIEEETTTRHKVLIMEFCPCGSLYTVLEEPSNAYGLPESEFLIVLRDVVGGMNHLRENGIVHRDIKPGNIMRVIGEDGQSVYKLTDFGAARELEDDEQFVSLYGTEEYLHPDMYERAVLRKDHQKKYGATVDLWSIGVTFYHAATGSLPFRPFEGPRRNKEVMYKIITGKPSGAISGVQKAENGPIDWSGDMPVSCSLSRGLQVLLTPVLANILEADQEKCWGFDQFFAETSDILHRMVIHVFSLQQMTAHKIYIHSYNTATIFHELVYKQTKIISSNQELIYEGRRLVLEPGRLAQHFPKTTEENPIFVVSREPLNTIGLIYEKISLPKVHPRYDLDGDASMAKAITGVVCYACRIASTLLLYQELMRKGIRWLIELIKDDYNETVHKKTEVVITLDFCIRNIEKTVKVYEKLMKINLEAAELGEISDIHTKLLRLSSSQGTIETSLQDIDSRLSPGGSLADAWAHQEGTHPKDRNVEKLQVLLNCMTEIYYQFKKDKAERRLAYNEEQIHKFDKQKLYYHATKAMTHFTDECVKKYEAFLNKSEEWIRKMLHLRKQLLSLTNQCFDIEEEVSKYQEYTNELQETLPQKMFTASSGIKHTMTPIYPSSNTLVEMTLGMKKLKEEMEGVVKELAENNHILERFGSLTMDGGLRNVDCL
Particulars: at 1 µM.

In assay [16] the target is Insulin-like growth factor 1 receptor (Homo sapiens) (UniProt P08069). As to conditions: at 1 µM.
Assay [17] shares this target. Particulars: at 10 µM.
Assay [18] has as its target T5, Serine/threonine-protein kinase TBK1 (Homo sapiens). As to conditions: at 10 µM.
In assay [19] the target is T6, TGF-beta receptor type-1 (Homo sapiens) (UniProt P36897).
T6 sequence (whole entry): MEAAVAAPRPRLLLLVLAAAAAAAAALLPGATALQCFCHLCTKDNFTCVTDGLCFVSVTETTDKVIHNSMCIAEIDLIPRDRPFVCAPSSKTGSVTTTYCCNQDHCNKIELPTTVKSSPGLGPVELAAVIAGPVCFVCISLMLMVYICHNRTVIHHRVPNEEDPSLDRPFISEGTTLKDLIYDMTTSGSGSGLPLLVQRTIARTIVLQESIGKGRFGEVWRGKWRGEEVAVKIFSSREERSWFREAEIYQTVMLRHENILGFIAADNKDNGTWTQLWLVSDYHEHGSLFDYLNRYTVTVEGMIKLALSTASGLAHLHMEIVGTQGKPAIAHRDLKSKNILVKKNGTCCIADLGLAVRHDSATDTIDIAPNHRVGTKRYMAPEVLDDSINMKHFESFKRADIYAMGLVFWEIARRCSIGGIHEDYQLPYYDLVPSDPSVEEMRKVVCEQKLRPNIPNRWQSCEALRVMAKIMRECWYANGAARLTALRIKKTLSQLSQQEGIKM
As to conditions: at 1 µM.

Assay [20] deals with T6, TGF-beta receptor type-1 (Homo sapiens). As to conditions: at 10 µM.

Structures are written as SMILES.

Sequence of Serine/threonine-protein kinase 33 (Homo sapiens) (Q9BYT3 whole entry, looked up): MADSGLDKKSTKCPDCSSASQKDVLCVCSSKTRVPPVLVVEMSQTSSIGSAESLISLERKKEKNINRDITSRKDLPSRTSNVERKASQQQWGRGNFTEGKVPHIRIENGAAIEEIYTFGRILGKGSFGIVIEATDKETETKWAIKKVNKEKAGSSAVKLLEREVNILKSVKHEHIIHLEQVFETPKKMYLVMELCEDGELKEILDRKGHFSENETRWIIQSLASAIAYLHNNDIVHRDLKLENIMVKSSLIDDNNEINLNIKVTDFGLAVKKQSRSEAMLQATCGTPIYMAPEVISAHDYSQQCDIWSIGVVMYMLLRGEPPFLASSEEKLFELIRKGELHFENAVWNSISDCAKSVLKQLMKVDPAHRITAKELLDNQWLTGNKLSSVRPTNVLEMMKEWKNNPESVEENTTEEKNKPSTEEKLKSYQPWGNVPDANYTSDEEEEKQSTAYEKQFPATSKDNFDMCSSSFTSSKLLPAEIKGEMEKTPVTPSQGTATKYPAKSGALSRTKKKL
Sequence of Serine/threonine-protein kinase PLK2 (Homo sapiens) (Q9NYY3 whole entry, looked up): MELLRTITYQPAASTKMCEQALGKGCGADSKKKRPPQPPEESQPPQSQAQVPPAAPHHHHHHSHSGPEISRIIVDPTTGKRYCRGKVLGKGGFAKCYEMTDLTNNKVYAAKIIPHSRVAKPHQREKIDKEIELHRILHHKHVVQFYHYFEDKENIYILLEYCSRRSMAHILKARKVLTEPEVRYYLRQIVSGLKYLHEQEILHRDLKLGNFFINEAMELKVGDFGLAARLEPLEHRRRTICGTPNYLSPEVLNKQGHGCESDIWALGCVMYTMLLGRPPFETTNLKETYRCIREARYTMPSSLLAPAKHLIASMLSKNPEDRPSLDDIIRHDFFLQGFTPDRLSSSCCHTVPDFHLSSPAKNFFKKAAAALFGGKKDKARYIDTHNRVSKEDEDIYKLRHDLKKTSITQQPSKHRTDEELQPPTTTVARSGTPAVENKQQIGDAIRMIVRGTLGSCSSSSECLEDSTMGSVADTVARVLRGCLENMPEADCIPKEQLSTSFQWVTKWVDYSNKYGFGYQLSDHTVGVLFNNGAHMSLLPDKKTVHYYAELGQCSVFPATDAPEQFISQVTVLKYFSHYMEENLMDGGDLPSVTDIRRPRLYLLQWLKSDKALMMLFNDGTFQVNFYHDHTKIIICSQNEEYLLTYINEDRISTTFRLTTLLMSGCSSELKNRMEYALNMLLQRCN
Sequence of Insulin-like growth factor 1 receptor (Homo sapiens) (P08069 31-736 limits assumed): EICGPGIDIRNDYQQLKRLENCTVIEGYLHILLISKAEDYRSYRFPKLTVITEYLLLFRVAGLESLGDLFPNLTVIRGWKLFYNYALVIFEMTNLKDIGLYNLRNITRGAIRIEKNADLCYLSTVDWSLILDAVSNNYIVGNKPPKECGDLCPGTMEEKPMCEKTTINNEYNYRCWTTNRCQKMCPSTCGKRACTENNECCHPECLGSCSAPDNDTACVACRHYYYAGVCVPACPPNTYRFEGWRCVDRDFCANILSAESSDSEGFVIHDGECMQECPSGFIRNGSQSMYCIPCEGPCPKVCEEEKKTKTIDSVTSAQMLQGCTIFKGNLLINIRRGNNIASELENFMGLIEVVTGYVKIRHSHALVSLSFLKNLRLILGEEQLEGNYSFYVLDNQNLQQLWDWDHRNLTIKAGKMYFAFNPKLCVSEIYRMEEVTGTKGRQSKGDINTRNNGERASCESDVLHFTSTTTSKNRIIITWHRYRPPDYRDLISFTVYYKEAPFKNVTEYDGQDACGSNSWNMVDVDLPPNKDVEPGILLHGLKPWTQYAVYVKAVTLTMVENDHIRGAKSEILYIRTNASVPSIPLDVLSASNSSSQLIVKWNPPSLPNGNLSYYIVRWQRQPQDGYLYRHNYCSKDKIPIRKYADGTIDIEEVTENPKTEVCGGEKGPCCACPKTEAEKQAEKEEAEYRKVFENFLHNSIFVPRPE
Sequence of Insulin-like growth factor 1 receptor (Homo sapiens) (P08069 741-1367 limits assumed): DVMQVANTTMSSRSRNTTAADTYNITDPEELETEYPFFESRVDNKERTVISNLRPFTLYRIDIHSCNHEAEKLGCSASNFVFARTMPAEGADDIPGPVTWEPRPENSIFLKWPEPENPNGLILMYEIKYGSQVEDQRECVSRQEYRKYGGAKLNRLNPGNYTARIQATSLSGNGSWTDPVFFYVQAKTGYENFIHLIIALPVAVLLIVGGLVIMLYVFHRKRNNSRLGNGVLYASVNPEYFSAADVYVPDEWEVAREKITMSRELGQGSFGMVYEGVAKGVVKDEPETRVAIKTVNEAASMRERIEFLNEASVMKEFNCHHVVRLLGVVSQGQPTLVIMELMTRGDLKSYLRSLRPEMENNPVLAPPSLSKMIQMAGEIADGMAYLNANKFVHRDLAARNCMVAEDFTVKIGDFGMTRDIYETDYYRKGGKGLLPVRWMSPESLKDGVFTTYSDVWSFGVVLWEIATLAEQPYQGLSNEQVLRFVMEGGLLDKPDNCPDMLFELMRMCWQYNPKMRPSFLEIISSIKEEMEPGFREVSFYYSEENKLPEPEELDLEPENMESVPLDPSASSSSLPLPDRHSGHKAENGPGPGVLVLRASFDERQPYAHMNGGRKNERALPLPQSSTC

`COc1ccc2c(c1)/C(=C/c1cnc[nH]1)C(=O)N2`: the residual activity in assay [1] was found to be 53%; in assay [2], 75%; in assay [3], 21%; in [4], 41%; in assay [5] it was 7%; in assay [6], 72%. The residual activity in assay [7] came to 14%; in assay [8], 59%; in assay [9] it was 12%.

For the molecule `CCc1nc(-c2ccc(OC)cc2)[nH]c1-c1ccncc1`, the residual activity in [10] worked out at 105%; in assay [1], 100%; in assay [11], 112%; in assay [12] it was 100%; in assay [13], 113%; in assay [14] it was 107%. Moreover, the residual activity was found to be 108% in assay [15], 104% in [16] and 107% in assay [17].

`COc1cc2ncnc(Nc3ccc(OCc4ccccc4)cc3)c2cc1OC`: the residual activity in assay [10] is 100%; in assay [1] it was 105%; in assay [11], 108%; in assay [12] it was 105%; in [13] it was 116%; in [14], 82%. Moreover, the residual activity in assay [2] was 99%; in [3], 96%; in assay [4], 108%; in assay [5] it was 91%; in [6], 104%; in assay [7], 90%. Also, the residual activity in assay [8] was 107%; in [9], 93%; in [15], 92%; in assay [18], 71%; in [19], 102%; in assay [20], 100%. Also, the residual activity in assay [16] amounted to 108%; in assay [17], 104%.
